Drawing on PubChem BioAssay (EPA / NIEHS), this text covers outcome and AC50 for eleven molecules.

Records with an inconclusive call do not appear. Active and inactive are the calls of the source. Rule for the calls, unless noted: active = hit-call score of the fitted dose curve at least 0.9, where 1 is the maximum; inactive = score below 0.9.

Read-out in assay [1]: Signal transducer and activator of transcription 3 (Homo sapiens) (UniProt P40763)
The assay is described as follows: LTEA_HepaRG_STAT3: Life Technologies and Expression Analysis (LTEA) Assay for Signal transducer and activator of transcription (STAT3) using HepaRG (AID 2283529). Particulars: mRNA level, 48 h; actives raise or lower the signal. An outline of the steps: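 Differentiated HepaRG cells, serum-free induction medium, dosed 48 h in duplicate, 8 half-log concentrations from 100 uM in 0.5% DMSO. STAT3 mRNA by qRT-PCR, normalised to ACTB, GAPDH, POLR2A; bidirectional fit versus DMSO.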

Read-out in assay [2]: solute carrier (SLCO1B1), SLCO1B1 (gene 10599)
The assay is described as follows: LTEA_HepaRG_SLCO1B1: Life Technologies and Expression Analysis (LTEA) Assay for solute carrier (SLCO1B1) using HepaRG (AID 2283530). Particulars: mRNA level, 48 h; actives raise or lower the signal. An outline of the steps:
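SLCO1B1 transcript levels were quantified by TaqMan qRT-PCR using three housekeeping genes for normalization. This followed 48 h chemical exposure (100 uM top, half-log, 8 points, 0.5% DMSO) of HepaRG liver cells, with gain or loss fitted relative to DMSO.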

Read-out in assay [3]: sulfotransferase 2A1 (SULT2A1), SULT2A1 (gene 6822)
The assay is described as follows: LTEA_HepaRG_SULT2A1: Life Technologies and Expression Analysis (LTEA) Assay for sulfotransferase 2A1 (SULT2A1) using HepaRG (AID 2283531). Particulars: mRNA level, 48 h; actives raise or lower the signal. An outline of the steps: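 Expression change of SULT2A1, by qRT-PCR with three housekeeping-gene normalization, was scored bidirectionally versus DMSO. Cells: differentiated HepaRG, dosed in duplicate for 48 h across 8 points, highest 100 µM, half-log dilution, 0.5% DMSO.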

Read-out in assay [4]: Transforming Growth Factor (TGFA), TGFA (gene 7039)
The assay is described as follows: LTEA_HepaRG_TGFA: Life Technologies and Expression Analysis (LTEA) Assay for Transforming Growth Factor (TGFA) using HepaRG (AID 2283532). Particulars: mRNA level, 48 h; actives raise or lower the signal. The essentials: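 Differentiated HepaRG cells exposed 48 hours in serum-free induction medium, 0.5% DMSO vehicle, 8-point half-log series from 100 uM, in duplicate. TGFA mRNA by TaqMan qRT-PCR, normalised to ACTB, GAPDH, POLR2A; bidirectional fit versus DMSO.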

Read-out in assay [5]: Transforming Growth Factor (TGFB1), TGFB1 (gene 7040)
The assay is described as follows: LTEA_HepaRG_TGFB1: Life Technologies and Expression Analysis (LTEA) Assay for Transforming Growth Factor (TGFB1) Transporter using HepaRG (AID 2283533). The following applies: mRNA level, 48 h; actives raise or lower the signal. The essentials:
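TGFB1 transcript measured by qRT-PCR with normalisation to three housekeeping genes (ACTB, GAPDH, POLR2A); human HepaRG line treated in duplicate for 48 hr with an 8-point series topping at 100 uM, 0.5% DMSO vehicle, bidirectionally fitted.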

Read-out in assay [6]: TIMP1, TIMP1 (gene 7076)
The assay is described as follows: LTEA_HepaRG_TIMP1: Life Technologies and Expression Analysis (LTEA) Assay for TIMP1 using HepaRG (AID 2283534). The following applies: mRNA level, 48 h; actives raise or lower the signal. An outline of the steps: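 Bidirectional change in TIMP1 transcript versus 0.5% DMSO, measured by TaqMan qRT-PCR with three housekeeping genes for normalization. HepaRG human liver cells dosed 48 h in duplicate, top concentration 100 uM with half-log dilutions.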

Read-out in assay [7]: Tumor necrosis factor receptor 1 (TNFRSF1A), TNFRSF1A (gene 7132)
The assay is described as follows: LTEA_HepaRG_TNFRSF1A: Life Technologies and Expression Analysis (LTEA) Assay for Tumor necrosis factor receptor 1 (TNFRSF1A) using HepaRG (AID 2283535). The following applies: mRNA level, 48 h; actives raise or lower the signal. An outline of the steps:
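mRNA measured by qRT-PCR (TaqMan, Fluidigm arrays) against ACTB/GAPDH/POLR2A housekeepers after 48 h chemical exposure of HepaRG cells. Top concentration 100 uM, half-log 8-point series, duplicates; vehicle 0.5% DMSO, both fit directions.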

Read-out in assay [8]: Thyroid Hormone Responsive (THRSP), THRSP (gene 7069)
The assay is described as follows: LTEA_HepaRG_THRSP: Life Technologies and Expression Analysis (LTEA) Assay for Thyroid Hormone Responsive (THRSP) using HepaRG (AID 2283536). Particulars: mRNA level, 48 h; actives raise or lower the signal. The essentials: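 Differentiated HepaRG cells treated 48 h in serum-free induction medium with 8 half-log concentrations up to 100 uM (0.5% DMSO), duplicates. THRSP mRNA by TaqMan qRT-PCR normalised to ACTB, GAPDH, POLR2A; bidirectional fit versus DMSO.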

Read-out in assay [9]: UDP glucuronosyltransferase (UGT1A1), UGT1A1 (gene 54658)
The assay is described as follows: LTEA_HepaRG_UGT1A1: Life Technologies and Expression Analysis (LTEA) Assay for UDP glucuronosyltransferase (UGT1A1) using HepaRG (AID 2283538). Particulars: mRNA level, 48 h; actives raise or lower the signal. The essentials: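 HepaRG cells, 0.5% DMSO vehicle, 48 h exposure in serum-free induction medium to 8-point half-log series topping at 100 uM, in duplicate. UGT1A1 mRNA by Fluidigm qRT-PCR, normalized to ACTB/GAPDH/POLR2A; bidirectional fit versus DMSO.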

Read-out in assay [10]: UDP glucuronosyltransferase (UGT1A6), UGT1A6 (gene 54578)
The assay is described as follows: LTEA_HepaRG_UGT1A6: Life Technologies and Expression Analysis (LTEA) Assay for UDP glucuronosyltransferase (UGT1A6) using HepaRG (AID 2283539). The following applies: mRNA level, 48 h; actives raise or lower the signal. The essentials: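 Expression was quantified by TaqMan qRT-PCR on Fluidigm arrays with ACTB/GAPDH/POLR2A normalization and bidirectional fitting against 0.5% DMSO. HepaRG cells (~100,000/well) were treated in duplicate for 48 h at eight half-log concentrations up to 100 uM in serum-free induction medium.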

Read-out in assay [11]: X-box binding protein 1 (XBP1), XBP1 (gene 7494)
The assay is described as follows: LTEA_HepaRG_XBP1: Life Technologies and Expression Analysis (LTEA) Assay for X-box binding protein 1 (XBP1) using HepaRG (AID 2283540). Particulars: mRNA level, 48 h; actives raise or lower the signal. The essentials:
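XBP1 transcript by qRT-PCR (housekeeping-normalized: ACTB, GAPDH, POLR2A) after 48 h chemical treatment of HepaRG cells, 8-point half-log series topping at 100 uM, vehicle 0.5% DMSO. Gain and loss of signal fitted relative to DMSO.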

Assay [12] is described as follows: LTEA_HepaRG_LDH_cytotoxicity: Cytotoxicity Assessment in the Life Technologies and Expression Analysis (LTEA) Assay (AID 2283563; active = hit-call score of the fitted dose curve at least 0.9, where 1 is the maximum;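 for AC50: LDH activity released into spent culture medium as a marker of cell death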). An outline of the steps:
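LDH release into culture medium read after 48 h chemical treatment of HepaRG cells. Duplicate wells, eight-point half-log series topping at 100 uM, 0.5% DMSO vehicle and baseline.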

A short description of assay [13]: ATG_XTT_Cytotoxicity: Cytotoxicity Assessment in the Attagene TRANS-FACTORIAL HepG2 Assay (AID 2283584; active = hit-call score of the fitted dose curve at least 0.9, where 1 is the maximum). An outline of the steps:
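Viability endpoint from XTT after 24 h chemical exposure of reporter-transfected human HepG2 liver cells; signal loss fitted relative to DMSO negative control.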

Signal transducer and activator of transcription 3 (Homo sapiens), sequence (P40763 whole entry, looked up): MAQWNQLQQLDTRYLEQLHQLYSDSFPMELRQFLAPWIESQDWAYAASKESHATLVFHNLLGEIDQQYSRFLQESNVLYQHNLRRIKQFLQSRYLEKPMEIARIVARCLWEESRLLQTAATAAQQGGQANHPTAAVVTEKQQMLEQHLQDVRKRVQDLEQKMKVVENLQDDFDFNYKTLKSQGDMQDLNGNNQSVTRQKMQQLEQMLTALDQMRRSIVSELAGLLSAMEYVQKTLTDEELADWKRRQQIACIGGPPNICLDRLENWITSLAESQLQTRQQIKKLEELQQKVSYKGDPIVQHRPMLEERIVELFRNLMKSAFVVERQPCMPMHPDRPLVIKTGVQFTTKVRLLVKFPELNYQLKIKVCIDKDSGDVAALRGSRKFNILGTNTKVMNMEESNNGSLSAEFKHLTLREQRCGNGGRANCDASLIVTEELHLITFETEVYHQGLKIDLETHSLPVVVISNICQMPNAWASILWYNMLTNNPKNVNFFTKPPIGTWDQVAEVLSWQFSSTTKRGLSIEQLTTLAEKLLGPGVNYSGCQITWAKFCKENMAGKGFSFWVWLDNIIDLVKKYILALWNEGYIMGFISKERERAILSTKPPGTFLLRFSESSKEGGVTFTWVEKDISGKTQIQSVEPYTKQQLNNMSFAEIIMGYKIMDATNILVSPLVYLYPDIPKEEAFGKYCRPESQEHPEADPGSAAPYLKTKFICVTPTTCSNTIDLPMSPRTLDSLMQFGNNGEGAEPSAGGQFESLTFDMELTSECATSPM

Take `O=C1NS(=O)(=O)c2ccccc21`: the molecule was classed as inactive in [1], in assay [2], in assay [3], in assay [4], in assay [5] and in assay [6]. The molecule was classed as inactive in [7], in assay [8], in [9], in assay [10], in [11] and in [12]. Moreover, the molecule was called inactive in [13].

In the case of `CC(=O)Nc1ccc(O)cc1`, the molecule was classed as inactive in assay [1], in assay [2], in [3], in [4], in assay [5] and in assay [6]. The result in assay [7], in [8], in assay [9], in assay [10], in [11] and in assay [12] was inactive. The result in [13] was inactive.

On to `Clc1ccc2c(Cl)ccnc2c1`, for which the molecule was called inactive in assay [13].

With `CC(C)[C@@H]1CC[C@@H](C)C[C@H]1O`, the result in assay [13] was inactive.

For `Cc1[nH]nc2c1N=C(c1ccccc1Cl)c1cc([N+](=O)[O-])ccc1N2`, the half-maximal activity concentration (AC50) was 3.77 µM (active) in assay [1]; 7.93 µM (active) in assay [2]; 28.3 µM (active) in assay [3]; 50 µM (active) in assay [4]; 1.74 µM (active) in assay [5]; 2.38 µM (active) in assay [6]. The AC50 in assay [7] was 12.4 µM (active); in assay [8], 8.84 µM (active); in [10], 86.8 µM (active); in [11], 3.64 µM (active); in assay [12], 61.4 µM (active). Also, the outcome in assay [9] and in [13] was inactive.

Consider `CCOC=O`, for which the result in assay [13] was inactive.

Turning to `Oc1cc2ccccc2cc1O`, the outcome in assay [13] was inactive.

Take `CCCCCCCCCCCCOS(=O)(=O)O`: the outcome in assay [1], in assay [4], in [6], in assay [7], in assay [11] and in assay [12] was inactive. Also, the AC50 in assay [3] is 80.2 µM (active); in assay [5], 80.9 µM (active); in [8], 80.5 µM (active); in assay [9], 91.7 µM (active); in assay [10], 81 µM (active).

Consider `CC(C)c1c(C(=O)Nc2ccccc2)c(-c2ccccc2)c(-c2ccc(F)cc2)n1CC[C@@H](O)C[C@@H](O)CC(=O)O`, for which, in [13], the molecule was classed as inactive.

Turning to `CCOC=C(C(=O)OCC)C(=O)OCC`, the result in [13] was inactive.

With `CCCCC=O`, the molecule was classed as inactive in assay [1], in assay [2], in [3], in assay [4], in assay [5] and in assay [6]. In addition, the molecule was called inactive in [7], in [8], in [9], in assay [10], in assay [11] and in assay [12]. The result in assay [13] was inactive.

What is called AC50 is the concentration giving half of the maximal activity seen.
